Inconclusive results are not listed. A call without a number means that no potency is given here. Active and inactive are the calls of the source. Calls come from the whole dose curve; as a rule, active = well fitted curve in the direction sought with a large enough effect; inconclusive = small, poorly fitted or top-dose-only effect, or another doubt; inactive = no such curve, though single readings can be large; an effect the other way counts as inactive or inconclusive.
Columns and labels:
[1] = molecular target: Cytochrome P450 3A7 (Homo sapiens) (UniProt P24462); experiment: Cytochrome P450 family 3 subfamily A member 7 (CYP3A7) small molecule antagonists: luciferase biochemical qHTS assay (AID 1963596); settings: P450-Glo CYP3A7 enzyme luminescence, 1 h; series mostly up to 57.4 µM; note: nearly all actives have a fitted effect of over 40% in size
Sequence of Cytochrome P450 3A7 (Homo sapiens) (P24462 whole entry, looked up): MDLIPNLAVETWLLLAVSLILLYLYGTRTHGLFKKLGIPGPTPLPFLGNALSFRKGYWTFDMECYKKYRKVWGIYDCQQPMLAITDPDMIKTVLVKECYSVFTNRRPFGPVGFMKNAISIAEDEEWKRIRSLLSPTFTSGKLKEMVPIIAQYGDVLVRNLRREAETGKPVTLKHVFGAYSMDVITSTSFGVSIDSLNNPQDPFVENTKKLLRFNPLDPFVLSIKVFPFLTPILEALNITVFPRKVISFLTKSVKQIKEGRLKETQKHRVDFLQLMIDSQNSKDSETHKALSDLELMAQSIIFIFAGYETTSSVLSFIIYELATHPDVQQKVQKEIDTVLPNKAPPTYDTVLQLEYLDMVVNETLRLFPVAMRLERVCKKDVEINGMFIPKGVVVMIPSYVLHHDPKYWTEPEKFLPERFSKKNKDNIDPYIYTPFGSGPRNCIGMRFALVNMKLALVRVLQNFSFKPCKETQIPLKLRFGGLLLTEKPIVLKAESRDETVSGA
Summary of the method: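 Compounds were screened in qHTS format for interference with CYP3A7 turnover of a proluciferin substrate. Reactions ran 1 h at room temperature after NADPH regeneration solution was added, then luciferin product was detected by luminescence.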

[2] = Cellular viability qHTS for adrenocortical cancer (ACC) cell line SW-13 (AID 1963989); settings: SW-13 ACC cells viability, CellTiter-Glo, 48 h; activity (max response): active compounds read low; note: nearly all actives have a fitted effect of over 65% in size; note: potency is the fitted concentration of half-maximal effect;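 for activity (max response): cells grown in serum-free medium with ITS supplement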
Summary of the method: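 Viability was read as CellTiter-Glo luminescence after 48 h compound treatment (up to 46 uM final) of SW-13 cells grown serum-free; titration curves were fit with a four-parameter logistic model to give IC50 and efficacy.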

[3] = Cellular viability qHTS for adrenocortical cancer (ACC) cell line NCI-H295R (AID 1963990); settings: CellTiter-Glo ATP luminescence, 48 h; series mostly up to 46.1 µM; note: nearly all actives have a fitted effect of over 60% in size; note: potency is the fitted concentration of half-maximal effect
Summary of the method: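 CellTiter-Glo ATP luminescence, read 48 h after compound addition, measured viability of NCI-H295R adrenocortical cells grown serum-free with ITS. Final concentrations spanned up to 46 uM. Data normalized to DMSO and doxorubicin, fitted for IC50 and maximal response.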

CCOC(=O)c1ccc(O)cc1
Potency [1]: inactive | activity (max response) [2]: 9.4% (inactive) | Potency [3]: inactive

CCC(C(=O)O)c1ccc(N2Cc3ccccc3C2=O)cc1 (stereo not drawn)
Potency [1]: inactive | activity (max response) [2]: 5.42% (inactive) | Potency [3]: inactive

CC(C)NCC(O)c1ccc2ccccc2c1 (stereo not drawn)
Potency [1]: inactive | activity (max response) [2]: 8.99% (inactive) | Potency [3]: inactive

O=c1[nH]c(=O)n([C@H]2O[C@H](CO)[C@@H](O)[C@@H]2O)cc1/C=C\Br
Potency [1]: inactive | activity (max response) [2]: -3.87% (inactive) | Potency [3]: inactive

CC(C)(Oc1ccc(Cl)cc1)C(=O)O
Potency [1]: inactive | activity (max response) [2]: -3.02% (inactive) | Potency [3]: inactive

N#Cc1cccc(-c2c[nH]c3ncnc(N4CCOCC4)c23)c1
Potency [1]: inactive | activity (max response) [2]: 9.94% (inactive) | Potency [3]: inactive

Cn1cc(S(C)=O)c(=O)c2ccc(F)cc21 (stereo not drawn)
Potency [1]: inactive | activity (max response) [2]: 8.71% (inactive) | Potency [3]: inactive

Cc1ccc(NC(=O)Nc2cc(C(F)(F)F)ccc2F)cc1Nc1ccc2c(c1)NC(=O)/C2=C\c1ccc[nH]1
Potency [1]: inactive | Potency [2]: 22.4 µM (active) | Potency [3]: 25.1 µM (active)

Nc1nc(N)c2nc(-c3ccccc3)c(N)nc2n1
Potency [1]: inactive | Potency [3]: 4.61 µM (active)

CC1c2ccccc2CN1NC(=O)c1ccc(Cl)c(S(N)(=O)=O)c1 (stereo not drawn)
Potency [1]: inactive | activity (max response) [2]: -11.8% (inactive) | Potency [3]: inactive

COc1c(N2C[C@@H]3CCCN[C@@H]3C2)c(F)cc2c(=O)c(C(=O)O)cn(C3CC3)c12
Potency [1]: inactive | activity (max response) [2]: -4.75% (inactive) | Potency [3]: inactive

CC(C)(C)c1ccc(C(=O)CCCCl)cc1
Potency [1]: inactive | activity (max response) [2]: 6.38% (inactive) | Potency [3]: inactive

Nc1ccncc1N
Potency [1]: inactive | activity (max response) [2]: -0.994% (inactive) | Potency [3]: inactive
